Data reported in PubChem BioAssay (NCI).
About 83,000 compounds went through this panel and 20% of them were active in at least one assay; those are over-represented in the sample as a whole.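 Assay: single dose, 48 h. Readout: percent growth (0 = no net growth; negative = cell death). Active: <10.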 Values without a mark were called inactive. Calls of active or inactive are those of the source.

Tests used:
Assay in all cases: NCI-60 one-dose screen, 48 h (100 = growth as untreated, 0 = no growth, -100 = all killed)
Conditions in all cases: 10 µM
[1] = test system: NCI-H23 lung
[2] = test system: NCI-H522 lung
[3] = test system: MALME-3M melanoma
[4] = test system: MDA-MB-231 breast
[5] = test system: M14 melanoma
[6] = test system: SK-MEL-5 melanoma
[7] = test system: UACC-62 melanoma
[8] = test system: LOX IMVI melanoma
[9] = test system: SK-MEL-28 melanoma
[10] = test system: SR leukemia
[11] = test system: OVCAR-8 ovarian
[12] = test system: OVCAR-5 ovarian
[13] = test system: OVCAR-4 ovarian
[14] = test system: SK-OV-3 ovarian
[15] = test system: IGROV1 ovarian
[16] = test system: HS 578T breast
[17] = test system: NCI/ADR-RES ovarian
[18] = test system: T-47D breast
[19] = test system: SW-620 colon
[20] = test system: MCF7 breast

Compound | growth [1] | growth [2] | growth [3] | growth [4] | growth [5] | growth [6] | growth [7] | growth [8] | growth [9] | growth [10] | growth [11] | growth [12] | growth [13] | growth [14] | growth [15] | growth [16] | growth [17] | growth [18] | growth [19] | growth [20]
CC(C)(O)/C=C/C(=O)[C@](C)(O)[C@H]1[C@H](O)C[C@@]2(C)[C@H]3CC=C4[C@@H](C[C@H](O)C(=O)C4(C)C)[C@]3(C)C(=O)C[C@]12C | 27.7% | -42.5% (active) | -28.3% (active) | 10.4% | 17.1% | 1.6% (active) | -2.65% (active) | -13.8% (active) | -7.52% (active) | 8.56% (active) | 23% | 35.1% | 18.3% | -8.31% (active) | -24.4% (active) | 3.77% (active) | 24.7% | 27.2% | 22.9% | 13%
CC1=C[C@H]2O[C@@H]3C[C@H]4OC(=O)/C=C\C=C\[C@H]([C@@H](C)O)OCC/C(C)=C/C(=O)OC[C@@]2(CC1)[C@]4(C)[C@]31CO1 | -36.1% (active) | -39.3% (active) | -65.9% (active) | -29.6% (active) | -73.7% (active) | -89.2% (active) | -58.6% (active) | -81.1% (active) | -38.6% (active) | -9.9% (active) | -24.4% (active) | -14.8% (active) | -22.1% (active) | -23.5% (active) | -10.7% (active) | -9.53% (active) | -20% (active) | -20% (active) | 0.094% (active) | -10.6% (active)
CC1=C(CCC=NNC(N)=O)C2=C(C)C3(CC3)[C@@](C)(O)C(=O)C2=C1 | -35.2% (active) | -62% (active) | -71.1% (active) | -5% (active) | -84.4% (active) | -80.6% (active) | -54.9% (active) | -31.9% (active) | -48.8% (active) | 29.9% | -36.1% (active) | -6.93% (active) | -33.3% (active) | -52.1% (active) | -17.8% (active) | -23.6% (active) | -18.1% (active) | -9.73% (active) | 55.4% | 6.29% (active)
C/C=C\C(=O)O[C@@H]1CC2O[C@@H]3C=C(C)C(=O)C[C@]3(C)[C@]1(C)[C@]21CO1 | -21.3% (active) | -18.4% (active) | -22.9% (active) | -21.1% (active) | -78.6% (active) | -57% (active) | -27.2% (active) | -56.3% (active) | -20.9% (active) | -13.1% (active) | 0.288% (active) | -3.51% (active) | -12.2% (active) | -15.1% (active) | 1.08% (active) | -2.98% (active) | -3.97% (active) | -24% (active) | 0.59% (active) | 0.933% (active)
COc1cc(OC)c(S(=O)(=O)N(CCCl)CCCl)cc1C(=O)/C=C/c1ccc(Cl)cc1 |  | 83.5% | 85.4% | 67.1% | 68.4% | 87.1% | 51.1% |  | 92.3% | 10.1% | 59.8% | 107% | 83.4% | 79% | 76.3% | 78.6% | 52.3% | 74.4% | 48.7% | 15.8%
